Laboratory results from PubChem BioAssay (NCATS).
Values without a mark were called inactive. Calls follow the shape of the dose curve; as a rule, active = well fitted curve in the direction sought with a large enough effect (not every such curve was filed as active); inconclusive = small, poorly fitted or top-dose-only effect, or effect the other way, or another doubt; inactive = no such curve, though single readings can be large or run the other way.

The compounds below were run against Pyruvate kinase PKM (Homo sapiens) (UniProt P14618) (assay: qHTS Assay for Activators of Human Muscle Pyruvate Kinase (AID 954;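 also: 0% = uninhibited enzyme and -100% = no enzyme or full thiadiazolimine inhibition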)). Details: purified human muscle pyruvate kinase, luciferase-coupled luminescence, 1 h; series mostly up to 57.5 µM; activity change, negative = inhibition: at the top concentration.
Procedure, shortened: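 Reaction: 0.1 nM purified PKM2 with 0.5 mM phosphoenolpyruvate and 0.1 mM ADP, room temperature, 1 h. Readout: luciferase-based ATP luminescence after stop reagent. Activators judged against a 0.3 nM enzyme column.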

Chain of Pyruvate kinase PKM (Homo sapiens) (P14618 whole entry, looked up): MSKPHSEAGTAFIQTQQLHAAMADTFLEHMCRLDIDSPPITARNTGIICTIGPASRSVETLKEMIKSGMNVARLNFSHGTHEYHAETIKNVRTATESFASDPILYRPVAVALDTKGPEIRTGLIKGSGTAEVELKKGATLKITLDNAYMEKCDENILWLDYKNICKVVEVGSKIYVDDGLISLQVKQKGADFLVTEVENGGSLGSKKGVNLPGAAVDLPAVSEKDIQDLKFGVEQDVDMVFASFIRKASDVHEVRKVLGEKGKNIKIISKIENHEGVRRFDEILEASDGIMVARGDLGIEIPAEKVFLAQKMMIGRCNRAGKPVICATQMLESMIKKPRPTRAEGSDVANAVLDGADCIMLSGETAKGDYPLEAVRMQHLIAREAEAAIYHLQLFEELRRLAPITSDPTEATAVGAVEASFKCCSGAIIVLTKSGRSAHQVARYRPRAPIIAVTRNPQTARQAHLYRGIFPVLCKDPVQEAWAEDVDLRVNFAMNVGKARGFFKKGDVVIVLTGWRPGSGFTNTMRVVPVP

| SMILES | activity change, negative = inhibition |
| --- | --- |
| OCCN1CCN(CCCN2c3ccccc3Sc3ccc(Cl)cc32)CC1 | -14% |
| CN(C)CCCN1c2ccccc2Sc2ccc(Cl)cc21 | 15.1% |
| C#CCN(C)Cc1ccccc1 | -21.9% |
| CC(C)C(=O)c1c(C(C)C)nn2ccccc12 | 10.3% |
| CCCCCCCCCCCCCCCC(=O)NCCO | -6.28% |
| CN(C)CCC=C1c2ccccc2CCc2ccccc21 | -13.4% |
| CCN(CC)CCNC(=O)c1cc(Cl)c(N)cc1OC | -25.4% |
| NC(N)=NCCC[C@H](N)C(=O)O | 14.6% |
| CC(=O)OCC(=O)[C@@]1(O)CC[C@H]2[C@@H]3CCC4=CC(=O)CC[C@]4(C)[C@H]3C(=O)C[C@@]21C | -4.74% |
| CCN(CC)CCOC(=O)C1(C2CCCCC2)CCCCC1 | -26.6% |
| Nc1cc(=O)[nH]c(N)n1 | -10.2% |
| CN(C)CCCN1c2ccccc2CCc2ccccc21 | -18.4% |
| C[C@]12CC[C@@H]3c4ccc(O)cc4CC[C@H]3[C@@H]1CCC2=O | 5.1% |
| C=Cc1c(C)c2cc3[nH]c(cc4nc(cc5nc(cc1[nH]2)C(C)=C5CCC(=O)O)C(CCC(=O)O)=C4C)c(C)c3C=C | -12.6% |
| OCc1cc(C(O)CNCCCCCCOCCCCc2ccccc2)ccc1O (centres undefined) | -28.4% |
| CC1=C(CC(=O)O)c2cc(F)ccc2/C1=C\c1ccc(S(C)(=O)=O)cc1 | -8.14% |
| COc1ccc(Cl)cc1C(=O)NCCc1ccc(S(=O)(=O)NC(=O)NC2CCCCC2)cc1 | -5.44% |
| CCCn1cnc2c1c(=O)n(CCCCC(C)=O)c(=O)n2C | -19.5% |
| Cc1cc(N)c2ccccc2[n+]1CCCCCCCCCC[n+]1c(C)cc(N)c2ccccc21 | -13.2% |
